13 compounds from PubChem BioAssay (NCI) can be followed below.

Each structure is given as a SMILES string. This is part of a sample that, as a whole, favours compounds with a hit. Of some 83,000 tested, about 20% had one in any assay.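 Assay: single dose, 48 h. Readout: percent growth (0 = no net growth; negative = cell death). Active: <10.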 Unmarked numbers belong to inactive results. The source made the active and inactive calls.

Common to all, as to assay: NCI-60 one-dose screen, 48 h (100 = growth as untreated, 0 = no growth, -100 = all killed)
Conditions in all cases: 10 µM unless noted

Assay [1] relates to SR leukemia.
In assay [2] the test system is RPMI-8226 leukemia.
Assay [3] has as its system OVCAR-8 ovarian.
The test system of assay [4] is OVCAR-5 ovarian.
In assay [5] the test system is OVCAR-4 ovarian.
In assay [6] the test system is SK-OV-3 ovarian.
For assay [7], the system named is IGROV1 ovarian.
The subject of assay [8] is OVCAR-3 ovarian.
The test system of assay [9] is HS 578T breast.
For assay [10], the system named is NCI/ADR-RES ovarian.

For `CCOC(=O)C1=C(C)NC(C)=C(C(=O)OC(C)C)C1c1cccc(C#N)c1` (stereo not given), the growth was 90.9% in assay [1]; 108% in [2]; 103% in assay [3]; 99.1% in [4]; 104% in assay [5]; 132% in [6]. In addition, the growth was 103% in assay [7], 105% in assay [8], 98% in assay [9] and 95% in assay [10].
Consider `NC1CC2(CCN(c3cnc(C(=O)Nc4cc(F)cc5cccnc45)cn3)CC2)C1`, for which the growth in assay [1] is 3.71% (active); in [2], 61.1%; in assay [3], 94.6%; in assay [4], 85.9%; in assay [5] it was 95.2%; in assay [6] it was 107%. The growth in assay [7] is 64.8%; in [8], 85.2%; in [9], 94.2%; in [10] it was 89.2%.
As for `Cc1ccc2c(n1)C(=O)C(Cl)=C(Nc1ccc(C#N)cc1)C2=O`, the growth was 15.3% in assay [1]; 55.1% in [2]; 91.5% in assay [3]; 106% in assay [4]; -98.5% (active) in assay [5]; 106% in assay [6]. Besides, the growth was 68.4% in assay [7], 4.24% (active) in assay [8], 97.7% in assay [9] and 98% in [10].
With `N/C(=N\C(N)=N\c1nc2ccccc2s1)c1ccc(Cl)cc1`, the growth in [1] is -8.26% (active); in assay [2], 57%; in assay [3], 79.5%; in [4] it was 94.5%; in assay [5], 101%; in assay [6] it was 110%. In addition, the growth in assay [7] was 92%; in assay [8] it was 98.4%; in [9] it was 105%; in assay [10] it was 80.3%.
Regarding `COC(=O)c1ccc(NC2=C(Cl)C(=O)c3nc(C)ccc3C2=O)cc1`, the growth in assay [1] is 22.3%; in [2] it was 36.9%; in assay [3], 70.1%; in assay [4], 105%; in assay [5], 58.5%; in [6] it was 125%. Moreover, the growth in assay [7] is 41.4%; in [8], 63.6%; in assay [9], 71.5%; in assay [10], 19.7%.
As for `COc1cc2cc(Oc3ccc(NC(=O)c4cc(C(F)(F)F)cc(C(F)(F)F)c4)cc3)c(C)nc2cc1OCCN1CCOCC1`, the growth in assay [1] was 20.6%; in assay [2], 24.6%; in [3], 80.1%; in [4] it was 95.7%; in [5], 48.8%; in [6], 87.5%. The growth in assay [7] was 85.6%; in assay [8] it was 78.9%; in assay [9], 36.7%; in [10], 62.4%.
For the compound `CC(Nc1c(C#N)cnc2ccc(-c3cncc(O)c3)cc12)c1ccccc1` (stereo not given), the growth in assay [1] is 6.19% (active); in assay [2] it was 11.3%; in assay [3], 13%; in [4] it was 25.6%; in assay [5], -17.5% (active); in [6], -3.84% (active). Moreover, the growth in assay [7] is -20.3% (active); in [8], 7.92% (active); in assay [9] it was -18.3% (active); in assay [10] it was 12.4%.
In the case of `CCCCN1C(=O)/C(=c2\sc3n(c2=O)C2C(NN=3)N(CC)C(=O)N2CC)c2cc(C)ccc21` (stereo not given), the growth in assay [1] was 64.1%; in [2] it was 99.8%; in assay [3] it was 93%; in assay [4] it was 96.1%; in [5] it was 97.2%; in assay [6], 108%. In addition, the growth in assay [7] is 88.4%; in [8], 102%; in assay [9], 89.7%; in assay [10], 81.9%.
For the compound `CC(=O)Nc1cc(N2CCOCC2)c2nc(NC(=O)c3[nH]c(C)c(Cl)c3Cl)sc2c1`, the growth is 28.6% in [1]; 55% in [2]; 67.1% in [3]; 94.7% in [4]; -10.8% (active) in assay [5]; 95.5% in assay [6]. In addition, the growth is 82.5% in assay [7], 72.3% in assay [8], 31.3% in assay [9] and 48.9% in assay [10].
As for `Cc1cc(Br)ccc1-n1cc(C#N)c(N)c1C(=O)c1ccc(Br)cc1`, the growth is 89.4% in [1]; 106% in assay [2]; 106% in assay [3]; 114% in [4]; 114% in assay [5]; 109% in assay [6]. Moreover, the growth is 110% in assay [7], 115% in assay [8], 106% in assay [9] and 103% in [10].
For `O=C(CSc1nnc(-c2cccs2)n1-c1ccccc1)Nc1ccccc1F`, the growth in [1] was 25.3%; in assay [2], 88.7%; in [3] it was 95.1%; in assay [4] it was 100%; in [5] it was 95.1%; in assay [6], 96.4%. Also, the growth in assay [7] is 84.9%; in [8], 86.9%; in [9] it was 91.6%; in assay [10], 49.2%.
Turning to `CC(C)(C)Nc1nc2c(OCCc3ccccc3)cccn2c1-c1cccc(Oc2ccccc2)c1`, the growth was 3.9% (active) in assay [1]; 4.94% (active) in assay [2]; 10.2% in [3]; 17.7% in assay [4]; 31.2% in [5]; -1.76% (active) in [6]. In addition, the growth in assay [7] is 34%; in [8], 24%; in assay [9] it was 13.9%; in [10] it was 7.94% (active).
`C=C(C)[C@@H]1CC[C@]2(C(=O)N3CCN(C)CC3)CC[C@]3(C)[C@H](CC[C@@H]4[C@@]5(C)CC[C@H](OP(=O)(OCC)OCC)C(C)(C)[C@@H]5CC[C@]43C)[C@@H]12`: the growth in assay [1] was -26.6% (active); in assay [2], 35.2%; in [3], 84.3%; in [4], 105%; in assay [5], 91.2%; in [6], 104%. Besides, the growth was 92.9% in [7], 100% in [8], 87.6% in [9] and 82.4% in [10].
